Measurements: PubChem BioAssay AID1159580 (chemical genetic matrix, 2015)
Values joined by “and” are separate entries in the source; they are usually repeats but may differ in a detail not shown here. Equal entries are not always repeated. Among all 5,500 compounds or so, about 2,000 (36%) were called active. Another 18% or so got no clear call; they are omitted. Cut-off read from the data, not from the text of the source: active = normalized growth mostly below about 0.91 (no sharp cut-off); inconclusive = no clear call, values can overlap the other calls; inactive = mostly above about 0.92. The list shows a part of the results.

Assay: chemical genetic growth profiling, strain panel (AID 1159580);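 note: tested at 20 µM; growth read once vehicle control cultures reached saturation at 30 °C; 1 = growth at the plate median or of vehicle wells; lower values mean less growth of the strain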
Conditions: S. cerevisiae deletion strains, growth OD

Measured: normalized growth

Nc1ccn(C2O[C@H](CO)[C@@H](O)[C@@H]2O)c(=O)n1 (stereo partly drawn)
inactive: locus YAL021C, strain ccr4, active compounds read low 0.997 | locus YAL026C, strain drs2, active compounds read low 0.974 | locus YAL030W, strain snc1, active compounds read low 0.999 | locus YBL061C, strain skt5, active compounds read low 1.01 | locus YBR009C, strain hhf1, active compounds read low 0.972 | locus YBR021W, strain FUR4, active compounds read low 1.02 | locus YBR023C, strain chs3, active compounds read low 1.02 | locus YBR171W, strain sec66, active compounds read low 0.994 | locus YBR229C, strain ROT2, active compounds read low 1.01 | locus YBR231C, strain swc5, active compounds read low 0.999 | locus YBR279W, strain paf1, active compounds read low 0.998 | locus YCL011C, strain gbp2, active compounds read low 1 | locus YCL016C, strain dcc1, active compounds read low 1.05 | locus YCL029C, strain bik1, active compounds read low 1 | locus YCL061C, strain MRC1, active compounds read low 1.01 | locus YCL069W, strain vba3, active compounds read low 0.979 | locus YCR088W, strain abp1, active compounds read low 0.986 | locus YDL005C, strain med2, active compounds read low 0.989 | locus YDL035C, strain GPR1, active compounds read low 1.03 | locus YDL040C, strain nat1, active compounds read low 0.984 | locus YDL074C, strain BRE1, active compounds read low 1.01 | locus YDL101C, strain DUN1, active compounds read low 1 | locus YDL185W, strain tfp1, active compounds read low 0.991 | locus YDL192W, strain arf1, active compounds read low 0.998 | locus YDR001C, strain nth1, active compounds read low 0.989 | locus YDR069C, strain doa4, active compounds read low 0.984 | locus YDR101C, strain arx1, active compounds read low 1.02 | locus YDR137W, strain rgp1, active compounds read low 1.01 | locus YDR159W, strain sac3, active compounds read low 0.961 | locus YDR162C, strain NBP2, active compounds read low 1.02 | locus YDR195W, strain ref2 0.997 | locus YDR297W, strain sur2, active compounds read low 0.986 | locus YDR318W, strain mcm21, active compounds read low 1 | locus YDR334W, strain swr1, active compounds read low 0.987 | locus YDR335W, strain msn5, active compounds read low 0.997 | locus YDR388W, active compounds read low 0.994 | locus YDR392W, strain spt3, active compounds read low 0.943 | locus YDR502C, strain sam2, active compounds read low 1.02 | locus YEL003W, strain gim4, active compounds read low 0.973 | locus YEL037C, strain rad23, active compounds read low 0.973 | locus YEL061C, strain CIN8 (second series), active compounds read low 0.976 | locus YEL061C, strain CIN8, active compounds read low 1.01 | locus YER015W, strain faa2, active compounds read low 1.01 | locus YER016W, strain bim1, active compounds read low 1.01 | locus YER110C, active compounds read low 1 | locus YER111C, strain swi4, active compounds read low 0.987 | locus YER155C, strain BEM2 (second series), active compounds read low 0.969 | locus YER155C, strain BEM2, active compounds read low 1.01 | locus YER167W, strain BCK2, active compounds read low 1.01 | locus YFR010W, strain ubp6, active compounds read low 0.976 | locus YGL078C, strain dbp3, active compounds read low 0.995 | locus YGL086W, strain mad1, active compounds read low 1 | locus YGL167C, strain pmr1, active compounds read low 1.01 | locus YGL173C, strain kem1, active compounds read low 1 | locus YGL227W, strain vid30, active compounds read low 0.995 | locus YGL240W, strain doc1, active compounds read low 1 | locus YGL248W, strain PDE1, active compounds read low 0.987 | locus YGL253W, strain hxk2, active compounds read low 1 | locus YGR135W, strain pre9, active compounds read low 0.983 | locus YGR252W, strain gcn5, active compounds read low 1 | locus YHR013C, strain ard1, active compounds read low 1.02 | locus YHR027C, strain rpn1, active compounds read low 0.996 | locus YHR030C, strain SLT2, active compounds read low 1.01 and 1.02 | locus YHR079C, strain IRE1 (second series), active compounds read low 0.996 | locus YHR079C, strain IRE1, active compounds read low 1.02 | locus YHR094C, strain hxt1, active compounds read low 0.996 | locus YHR129C, strain ARP1, active compounds read low 1.01 | locus YHR142W, strain chs7, active compounds read low 1.01 | locus YHR200W, strain rpn10, active compounds read low 1 | locus YIL066C, strain RNR3, active compounds read low 1.01 | locus YIL073C, strain SPO22, active compounds read low 1.01 | locus YIL125W, strain kgd1, active compounds read low 0.997 | locus YIR030C, strain dcg1, active compounds read low 1.01 | locus YJL092W, strain hpr5, active compounds read low 0.985 | locus YJL095W, strain BCK1 (second series), active compounds read low 1 | locus YJL095W, strain BCK1, active compounds read low 0.977 and 1.01 | locus YJL115W, strain asf1, active compounds read low 0.978 | locus YJL129C, strain trk1, active compounds read low 1.01 | locus YJL134W, strain LCB3, active compounds read low 1 | locus YJL154C, strain vps35, active compounds read low 0.981 | locus YJL164C, strain tpk1, active compounds read low 0.989 | locus YJL166W, strain qcr8, active compounds read low 1.02 | locus YJL168C, strain set2, active compounds read low 1 | locus YJL187C, strain SWE1 (second series), active compounds read low 0.997 | locus YJL187C, strain SWE1, active compounds read low 0.994 | locus YJR043C, strain POL32, active compounds read low 1.03 | locus YJR066W, strain TOR1, active compounds read low 0.99 | locus YJR075W, strain HOC1, active compounds read low 1.01
